The text below walks through data of publication PMC7862700, “An all-to-all approach to the identification of sequence-specific readers for epigenetic DNA modifications on cytosine”.

Test in all cases: DAPPL (digital affinity profiling via proximity ligation, sequencing); 10 mM Tris-HCl pH 7.5, 50 mM NaCl, 1 mM DTT, 4% glycerol, room temperature, 30 min; GST-TFs on glutathione beads, 16-mer random dsDNA library, 0.1% formaldehyde crosslink after washing; high values mean tight binding
Common to all, as to conditions: protein: recombinant; tags: N-terminal GST; dsDNA, one strand shown

One assay addresses T1, FLI1 (Homo sapiens, UniProt Q01543 1-452).
T1 sequence: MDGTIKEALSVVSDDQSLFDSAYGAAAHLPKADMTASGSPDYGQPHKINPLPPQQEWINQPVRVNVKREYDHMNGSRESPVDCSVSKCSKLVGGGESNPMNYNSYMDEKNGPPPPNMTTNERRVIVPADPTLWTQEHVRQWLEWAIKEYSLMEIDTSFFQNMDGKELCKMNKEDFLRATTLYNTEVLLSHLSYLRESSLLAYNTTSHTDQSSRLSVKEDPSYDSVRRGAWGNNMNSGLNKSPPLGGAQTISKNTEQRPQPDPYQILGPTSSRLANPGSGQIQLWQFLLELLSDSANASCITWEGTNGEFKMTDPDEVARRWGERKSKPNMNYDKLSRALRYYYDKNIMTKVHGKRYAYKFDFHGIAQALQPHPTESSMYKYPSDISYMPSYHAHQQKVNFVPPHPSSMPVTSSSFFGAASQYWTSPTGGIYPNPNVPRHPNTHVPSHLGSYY
The method in brief:
(§1)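 Human transcription factors fused to GST were expressed in yeast, captured on glutathione beads, given DNA barcodes and pooled with a GST-only negative control. Pools were incubated with 200 nmole of a 16-mer random double-stranded DNA library in Tris/NaCl/DTT/glycerol buffer at room temperature for 30 min. They were then washed, crosslinked with 0.1% formaldehyde, proximity-ligated (BsaI/T4 ligase, 1 h, 37 °C), PCR-amplified and sequenced on an Illumina NextSeq500. Binding signal is each 6-mer's read frequency for a factor divided by its frequency for the GST control.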

For a further assay, the target named is T2, ELK1 (Homo sapiens, UniProt P19419 1-428).
T2 sequence: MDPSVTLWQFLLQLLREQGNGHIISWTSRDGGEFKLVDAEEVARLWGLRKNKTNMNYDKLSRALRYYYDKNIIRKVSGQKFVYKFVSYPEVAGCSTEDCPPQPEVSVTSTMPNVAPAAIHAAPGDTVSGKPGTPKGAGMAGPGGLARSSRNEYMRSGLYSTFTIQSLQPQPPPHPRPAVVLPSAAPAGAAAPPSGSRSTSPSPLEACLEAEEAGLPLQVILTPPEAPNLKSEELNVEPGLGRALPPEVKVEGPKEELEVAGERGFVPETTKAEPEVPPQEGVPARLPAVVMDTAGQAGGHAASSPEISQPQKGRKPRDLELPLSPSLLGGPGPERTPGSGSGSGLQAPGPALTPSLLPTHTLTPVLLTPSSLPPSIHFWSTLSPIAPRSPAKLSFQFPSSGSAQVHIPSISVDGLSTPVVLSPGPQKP
The essentials: as §1

Another assay addresses T3, GABPA (Homo sapiens, UniProt Q06546 1-454).
T3 sequence: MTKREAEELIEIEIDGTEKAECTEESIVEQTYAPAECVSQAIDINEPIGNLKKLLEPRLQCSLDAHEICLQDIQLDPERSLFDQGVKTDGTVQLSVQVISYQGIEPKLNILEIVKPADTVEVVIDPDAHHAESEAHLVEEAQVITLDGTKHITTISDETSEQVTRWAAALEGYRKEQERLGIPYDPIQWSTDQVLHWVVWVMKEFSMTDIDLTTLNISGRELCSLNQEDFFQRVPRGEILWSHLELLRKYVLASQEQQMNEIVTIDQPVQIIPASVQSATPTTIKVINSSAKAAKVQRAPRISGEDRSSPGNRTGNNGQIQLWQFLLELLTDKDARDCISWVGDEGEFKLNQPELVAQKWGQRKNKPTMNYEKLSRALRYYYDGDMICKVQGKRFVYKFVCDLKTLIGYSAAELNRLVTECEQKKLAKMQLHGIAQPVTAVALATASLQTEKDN
The method in brief: as §1

A further assay has as its target T4, ERG (Homo sapiens, UniProt P11308 1-479).
T4 sequence: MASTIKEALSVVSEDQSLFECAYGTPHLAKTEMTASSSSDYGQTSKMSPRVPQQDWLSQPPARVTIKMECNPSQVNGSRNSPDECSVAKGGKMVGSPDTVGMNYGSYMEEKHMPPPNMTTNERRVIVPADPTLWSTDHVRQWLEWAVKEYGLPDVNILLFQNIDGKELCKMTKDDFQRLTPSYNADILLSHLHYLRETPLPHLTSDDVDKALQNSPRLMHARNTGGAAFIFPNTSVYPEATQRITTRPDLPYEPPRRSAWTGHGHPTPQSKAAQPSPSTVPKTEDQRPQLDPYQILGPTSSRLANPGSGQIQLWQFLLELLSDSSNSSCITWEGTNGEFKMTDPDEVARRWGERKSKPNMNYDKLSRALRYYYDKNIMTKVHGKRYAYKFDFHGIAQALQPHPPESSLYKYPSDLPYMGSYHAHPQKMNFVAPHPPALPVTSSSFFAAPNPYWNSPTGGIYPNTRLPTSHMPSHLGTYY
The method in brief: as §1

The next assay has as its target ELF1 (Homo sapiens, UniProt P32519 1-619). The method in brief:
as §1

A further assay has as its target T5, EHF (Homo sapiens, UniProt Q9NZC4 1-300).
T5 sequence: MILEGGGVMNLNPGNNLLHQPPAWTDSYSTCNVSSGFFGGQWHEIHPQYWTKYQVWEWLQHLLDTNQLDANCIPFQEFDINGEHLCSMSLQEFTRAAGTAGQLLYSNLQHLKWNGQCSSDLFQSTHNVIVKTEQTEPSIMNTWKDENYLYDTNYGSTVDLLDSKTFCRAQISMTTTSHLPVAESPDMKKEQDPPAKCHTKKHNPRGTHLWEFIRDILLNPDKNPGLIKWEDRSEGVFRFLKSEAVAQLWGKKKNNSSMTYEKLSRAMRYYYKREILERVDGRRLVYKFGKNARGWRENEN
The method in brief:
as §1

The next assay deals with SPI1 (Homo sapiens, UniProt P17947 1-270). The method in brief:
as §1

The target in another assay is SPIB (Homo sapiens, UniProt Q01892 1-262). The method in brief:
as §1

A further assay has as its target T6, ELK3 (Homo sapiens, UniProt P41970 1-407).
T6 sequence: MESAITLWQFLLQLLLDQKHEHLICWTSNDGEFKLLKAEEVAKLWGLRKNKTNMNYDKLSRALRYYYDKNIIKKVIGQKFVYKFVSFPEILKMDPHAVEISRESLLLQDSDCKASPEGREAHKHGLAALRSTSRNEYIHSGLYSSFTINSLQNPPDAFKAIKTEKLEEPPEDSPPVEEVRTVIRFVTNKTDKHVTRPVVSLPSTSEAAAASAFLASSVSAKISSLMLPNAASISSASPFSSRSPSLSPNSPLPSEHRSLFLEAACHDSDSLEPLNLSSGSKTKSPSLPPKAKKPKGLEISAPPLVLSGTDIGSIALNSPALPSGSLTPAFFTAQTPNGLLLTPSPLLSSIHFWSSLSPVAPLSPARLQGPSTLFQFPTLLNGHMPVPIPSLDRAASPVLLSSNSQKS
The method in brief:
as §1

Chain of ELF1 (P32519 whole entry): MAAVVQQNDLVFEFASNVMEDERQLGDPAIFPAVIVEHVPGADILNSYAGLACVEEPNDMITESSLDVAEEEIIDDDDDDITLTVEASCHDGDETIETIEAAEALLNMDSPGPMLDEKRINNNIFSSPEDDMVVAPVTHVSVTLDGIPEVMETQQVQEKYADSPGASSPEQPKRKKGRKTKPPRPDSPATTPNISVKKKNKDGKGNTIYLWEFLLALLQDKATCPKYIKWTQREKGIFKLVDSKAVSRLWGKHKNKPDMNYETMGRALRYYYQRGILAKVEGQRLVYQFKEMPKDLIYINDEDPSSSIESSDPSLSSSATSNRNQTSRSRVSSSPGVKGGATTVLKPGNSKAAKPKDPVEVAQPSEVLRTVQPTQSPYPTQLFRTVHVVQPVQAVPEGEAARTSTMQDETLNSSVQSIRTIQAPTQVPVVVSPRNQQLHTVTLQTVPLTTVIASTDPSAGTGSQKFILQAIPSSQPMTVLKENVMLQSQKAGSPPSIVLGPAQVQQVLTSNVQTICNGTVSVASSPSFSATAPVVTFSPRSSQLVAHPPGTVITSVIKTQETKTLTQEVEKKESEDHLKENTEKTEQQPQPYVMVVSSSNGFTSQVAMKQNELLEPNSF
Chain of SPIB (Q01892 whole entry): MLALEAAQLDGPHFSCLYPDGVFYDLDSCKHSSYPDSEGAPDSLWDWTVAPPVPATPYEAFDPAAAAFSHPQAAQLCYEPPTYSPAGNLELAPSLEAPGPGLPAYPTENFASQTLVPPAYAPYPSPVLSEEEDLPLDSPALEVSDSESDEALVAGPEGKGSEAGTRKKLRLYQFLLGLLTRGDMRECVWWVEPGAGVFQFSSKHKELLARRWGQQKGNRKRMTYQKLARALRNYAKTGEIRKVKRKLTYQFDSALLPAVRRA

Take TCCTGG: the binding signal with FLI1 was 1.66 fold enrichment (6-mer frequency, TF over GST control); in the assay with ELK1, 1.47 fold enrichment (6-mer frequency, TF over GST control); with GABPA, 1.69 fold enrichment (6-mer frequency, TF over GST control); with ERG it was 1.85 fold enrichment (6-mer frequency, TF over GST control); in the assay with ELF1, 1.69 fold enrichment (6-mer frequency, TF over GST control); with EHF, 1.66 fold enrichment (6-mer frequency, TF over GST control). For the same sequence, the binding signal was 1.63 fold enrichment (6-mer frequency, TF over GST control) in the assay with SPI1; 1.74 fold enrichment (6-mer frequency, TF over GST control) with SPIB; 1.55 fold enrichment (6-mer frequency, TF over GST control) in the assay with ELK3.

For the sequence CCACCC, the binding signal with FLI1 was 1.17 fold enrichment (6-mer frequency, TF over GST control); with ELK1 it was 1.28 fold enrichment (6-mer frequency, TF over GST control); with GABPA, 1.28 fold enrichment (6-mer frequency, TF over GST control); in the assay with ERG, 1.21 fold enrichment (6-mer frequency, TF over GST control); in the assay with ELF1, 1.23 fold enrichment (6-mer frequency, TF over GST control); with EHF, 1.31 fold enrichment (6-mer frequency, TF over GST control). In addition, the binding signal with SPI1 is 1.22 fold enrichment (6-mer frequency, TF over GST control); with SPIB, 1.31 fold enrichment (6-mer frequency, TF over GST control); in the assay with ELK3, 1.23 fold enrichment (6-mer frequency, TF over GST control).

Regarding CGACGC, the binding signal in the assay with FLI1 is 1.11 fold enrichment (6-mer frequency, TF over GST control); with ELK1, 1.11 fold enrichment (6-mer frequency, TF over GST control); with GABPA, 1.04 fold enrichment (6-mer frequency, TF over GST control); with ERG, 1.05 fold enrichment (6-mer frequency, TF over GST control); with ELF1 it was 1.16 fold enrichment (6-mer frequency, TF over GST control); with EHF, 1.06 fold enrichment (6-mer frequency, TF over GST control). Further, the binding signal is 1.06 fold enrichment (6-mer frequency, TF over GST control) in the assay with SPI1; 1.08 fold enrichment (6-mer frequency, TF over GST control) with SPIB; 1.01 fold enrichment (6-mer frequency, TF over GST control) in the assay with ELK3.

On to ATTCAG, for which the binding signal was 1.02 fold enrichment (6-mer frequency, TF over GST control) with FLI1; 1.11 fold enrichment (6-mer frequency, TF over GST control) with ELK1; 1.17 fold enrichment (6-mer frequency, TF over GST control) with GABPA; 1.14 fold enrichment (6-mer frequency, TF over GST control) in the assay with ERG; 1.09 fold enrichment (6-mer frequency, TF over GST control) with ELF1; 1.1 fold enrichment (6-mer frequency, TF over GST control) with EHF. The binding signal in the assay with SPI1 was 1.16 fold enrichment (6-mer frequency, TF over GST control); with SPIB, 1.02 fold enrichment (6-mer frequency, TF over GST control); with ELK3, 1.16 fold enrichment (6-mer frequency, TF over GST control).

On to CACAAA, for which the binding signal with FLI1 is 1.06 fold enrichment (6-mer frequency, TF over GST control); with ELK1, 1.06 fold enrichment (6-mer frequency, TF over GST control); in the assay with GABPA, 1.12 fold enrichment (6-mer frequency, TF over GST control); in the assay with ERG, 1.12 fold enrichment (6-mer frequency, TF over GST control); in the assay with ELF1, 1.13 fold enrichment (6-mer frequency, TF over GST control); with EHF, 1.11 fold enrichment (6-mer frequency, TF over GST control). For the same sequence, the binding signal with SPI1 was 1.13 fold enrichment (6-mer frequency, TF over GST control); with SPIB, 1.04 fold enrichment (6-mer frequency, TF over GST control); with ELK3 it was 1.19 fold enrichment (6-mer frequency, TF over GST control).

Turning to TTATAA, the binding signal is 1.21 fold enrichment (6-mer frequency, TF over GST control) with FLI1; 1.16 fold enrichment (6-mer frequency, TF over GST control) in the assay with ELK1; 1.15 fold enrichment (6-mer frequency, TF over GST control) in the assay with GABPA; 1.14 fold enrichment (6-mer frequency, TF over GST control) with ERG; 1.14 fold enrichment (6-mer frequency, TF over GST control) in the assay with ELF1; 1.16 fold enrichment (6-mer frequency, TF over GST control) with EHF. The binding signal in the assay with SPI1 was 1.16 fold enrichment (6-mer frequency, TF over GST control); in the assay with SPIB, 1.2 fold enrichment (6-mer frequency, TF over GST control); in the assay with ELK3, 1.33 fold enrichment (6-mer frequency, TF over GST control).

TAGCAT: the binding signal with FLI1 is 1.16 fold enrichment (6-mer frequency, TF over GST control); with ELK1 it was 1.15 fold enrichment (6-mer frequency, TF over GST control); with GABPA, 1.05 fold enrichment (6-mer frequency, TF over GST control); with ERG, 1.11 fold enrichment (6-mer frequency, TF over GST control); with ELF1 it was 1.17 fold enrichment (6-mer frequency, TF over GST control); with EHF it was 1.14 fold enrichment (6-mer frequency, TF over GST control). The binding signal was 1.07 fold enrichment (6-mer frequency, TF over GST control) with SPI1; 1.05 fold enrichment (6-mer frequency, TF over GST control) with SPIB; 1.13 fold enrichment (6-mer frequency, TF over GST control) with ELK3.

In the case of GCTCTT, the binding signal is 1.58 fold enrichment (6-mer frequency, TF over GST control) in the assay with FLI1; 1.55 fold enrichment (6-mer frequency, TF over GST control) in the assay with ELK1; 1.52 fold enrichment (6-mer frequency, TF over GST control) with GABPA; 1.39 fold enrichment (6-mer frequency, TF over GST control) with ERG; 1.66 fold enrichment (6-mer frequency, TF over GST control) in the assay with ELF1; 1.29 fold enrichment (6-mer frequency, TF over GST control) with EHF. The binding signal with SPI1 is 1.37 fold enrichment (6-mer frequency, TF over GST control); with SPIB, 1.49 fold enrichment (6-mer frequency, TF over GST control); in the assay with ELK3 it was 1.56 fold enrichment (6-mer frequency, TF over GST control).
